# Measured values published in PubChem BioAssay (NCI).
# This is part of a sample that, as a whole, favours compounds with a hit. Of some 83,000 tested, about 20% had one in any assay.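 Single-dose data. Exposure time 48 hours. Values below 10 considered active.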 Calls of active or inactive are those of the source.
# Tested on: HCC-2998 colon
# Experiment: NCI-60 one-dose screen, 48 h (100 = growth as untreated, 0 = no growth, -100 = all killed)
# Conditions: 10 µM unless noted
row,Compound,growth
1,Cc1csc(/N=C(N)/N=C(\N)c2cccc(Br)c2)n1,97% (inactive)
2,NS(=O)(=O)c1ccc(Nc2nc(Nc3ccccc3)nc(N3N=C(c4ccc(Cl)cc4)CC3c3ccc(Cl)cc3)n2)cc1 (stereo not drawn),13.1% (inactive)
3,NC1[C@H]2CN(c3cnc(C(=O)Nc4cc(F)cc5cccnc45)cn3)C[C@@H]12 (stereo partly drawn),84.3% (inactive)
4,Cn1ncc2c(C(=O)c3ccc(F)cc3)nc(C(C)(C)C)nc21,103% (inactive)
5,COc1ccc(C2c3[nH]c4ccc(Cl)cc4c3CCN2c2oc(CO)nc2C#N)cc1 (stereo not drawn),57% (inactive)
6,Cc1ccc(Nc2nc(SC(C)C)nc(-c3ccccc3)c2C#N)cc1,88.2% (inactive)
7,O=C1CSC(c2cn(-c3ccccc3)nc2-c2ccc(Cl)cc2)N1c1ccccc1 (stereo not drawn),111% (inactive)
8,O=C1Nc2ccc(F)cc2/C1=C\C(=O)c1ccc(NS(=O)(=O)c2ccccc2)cc1,116% (inactive)
9,COc1ccc2[nH]cc(-c3nn4cc(-c5ccncc5)nc4s3)c2c1,81.4% (inactive)
10,CC1=C(C)C(=O)C(Nc2ccc(C)cc2)=C(Br)C1=O,104% (inactive)
11,CC(Nc1ncnc2ccc(-c3cnc4cnccn34)cc12)c1ccccc1 (stereo not drawn),80.7% (inactive)
12,Cc1ccc2c(n1)C(=O)C(Cl)=C(Nc1ccc(C(=O)OC(C)(C)C)cc1)C2=O,103% [9.25 µM] (inactive)
13,CCOC(=O)c1c(NC(=O)c2cccc(C(F)(F)F)c2)sc2c1CCC(=O)C2,87% (inactive)
14,C/C(=N\NC(=O)/C=C/CC(=O)O)c1nnn(-c2ccc([N+](=O)[O-])cc2)c1C,105% (inactive)
15,Cc1[nH]c(C(=O)Nc2ccccc2OCc2cccc(C(=O)NC3CCNC3)c2)c(Cl)c1Cl (stereo not drawn),5.81% (active)
16,N#Cc1nc(-c2ccccc2)oc1N1CCC(C2(C(F)(F)F)N=N2)CC1,107% (inactive)
17,CNC(=O)c1cc(-n2ccc3cc(NC(=O)Nc4ccc(N5CCN(C)CC5)c(C(F)(F)F)c4)ccc32)ccn1,92.3% (inactive)
18,NS(=O)(=O)c1nnc(/N=C/c2c(O)[nH]c3ccccc23)s1,107% (inactive)
19,C#C[C@]1(O)CC[C@H]2[C@@H]3CC=C4c5sc(NCc6ccccc6)nc5CC[C@]4(C)[C@H]3CC[C@@]21C,78.1% (inactive)

row,Compound,growth
1,CCOC(=O)c1c(NC(=O)c2ccc(C(F)(F)F)cc2)sc2c(CN3CCN(C)CC3)c(O)ccc12,-74.9% (active)
2,CC(Nc1c(C#N)cnc2ccc(-c3cncc(-c4n[nH]c(=O)o4)c3)cc12)c1ccccc1 (stereo not drawn),25.8% (inactive)
3,Cc1ccc(-c2cc3nc(C(Cl)Cl)nc(-c4ccc(S(=O)(=O)N(C)C)cc4)n3n2)cc1,91.7% (inactive)
4,O=C(N/N=C\c1ccc([N+](=O)[O-])cc1)c1ccc2nc(-c3ccc(Br)cc3)[nH]c2c1,5.66% (active)
5,CN(C)S(=O)(=O)c1ccc(-c2nc(C(Cl)Cl)nc3cc(-c4ccccc4)nn23)cc1,100% (inactive)
6,OCC(Nc1ncnc2ccc(-c3cnc4cnccn34)cc12)c1ccccc1 (stereo not drawn),82.9% (inactive)
7,COc1ccc(/C=N/N=C(/c2ccccc2)c2ccc3nc(-c4ccc(Cl)cc4)[nH]c3c2)cc1,89.6% (inactive)
8,CCN(CC)S(=O)(=O)c1ccc(-c2nc(C(Cl)Cl)nc3cc(C)nn23)cc1,23.8% (inactive)
9,CN(C)CCNc1ccc2ncc(C#Cc3cncc(C(=O)Nc4ccc(CN5CCN(C)CC5)c(C(F)(F)F)c4)c3)n2n1,-25.9% (active)
10,COc1ccc(-c2nc(C#N)c(N3CCC(S(=O)(=O)N4CCOCC4)CC3)o2)cc1,107% (inactive)
11,COc1ccc(OC)c(CCn2cncc2-c2c[nH]c3ccc(Cl)cc23)c1,72.4% (inactive)
12,NC(=O)c1c(NC(=O)c2ccc(C(F)(F)F)cc2)sc2c1CCC(=O)C2,32.3% (inactive)
13,CN1CCN(c2ccc(Nc3nc(NCCNC(=O)c4ccccc4)c4sccc4n3)cc2)CC1,84% (inactive)
14,COc1ccc(/C(=N\N=C(N)N)c2ccc(Cl)cc2)cc1OC,69.8% (inactive)
15,CCOC(=O)c1cccnc1Nc1ccc(NC(=O)Nc2ccc(Cl)c(C(F)(F)F)c2)cc1,50.4% (inactive)
16,O=C1[C@@H]2Cc3c([nH]c4ccccc34)[C@H](c3ccc(Cl)cc3)N2C(=O)CN1C1CCN(Cc2ccccc2)CC1,51.4% (inactive)
17,CC1=Cc2ccccc2OC12C=Cc1ccccc1O2 (stereo not drawn),99.9% (inactive)
18,C#CCOc1cccc(/C(N)=N/C(N)=N/c2nc3ccccc3s2)c1,109% (inactive)
19,CC(Nc1ncnc2ccc(-c3cnc(N)nc3)cc12)c1ccccc1 (stereo not drawn),43% (inactive)

# Tested on: KM12 colon
# Experiment: as above
# Conditions: 10 µM unless noted
row,Compound,growth
1,Cc1csc(/N=C(N)/N=C(\N)c2cccc(Br)c2)n1,73.2% (inactive)
2,Clc1ccc2[nH]cc(-c3nn4cc(-c5ccncc5)nc4s3)c2c1,47.7% (inactive)
3,NS(=O)(=O)c1ccc(Nc2nc(Nc3ccccc3)nc(N3N=C(c4ccc(Cl)cc4)CC3c3ccc(Cl)cc3)n2)cc1 (stereo not drawn),5.08% (active)
4,NC1[C@H]2CN(c3cnc(C(=O)Nc4cc(F)cc5cccnc45)cn3)C[C@@H]12 (stereo partly drawn),87.4% (inactive)
5,Cn1ncc2c(C(=O)c3ccc(F)cc3)nc(C(C)(C)C)nc21,100% (inactive)
6,COc1ccc(C2c3[nH]c4ccc(Cl)cc4c3CCN2c2oc(CO)nc2C#N)cc1 (stereo not drawn),23.4% (inactive)
7,Cc1ccc(Nc2nc(SC(C)C)nc(-c3ccccc3)c2C#N)cc1,96.1% (inactive)
8,O=C1CSC(c2cn(-c3ccccc3)nc2-c2ccc(Cl)cc2)N1c1ccccc1 (stereo not drawn),102% (inactive)
9,O=C1Nc2ccc(F)cc2/C1=C\C(=O)c1ccc(NS(=O)(=O)c2ccccc2)cc1,102% (inactive)
10,COc1ccc2[nH]cc(-c3nn4cc(-c5ccncc5)nc4s3)c2c1,64.1% (inactive)
11,CC1=C(C)C(=O)C(Nc2ccc(C)cc2)=C(Br)C1=O,104% (inactive)
12,CC(Nc1ncnc2ccc(-c3cnc4cnccn34)cc12)c1ccccc1 (stereo not drawn),41.6% (inactive)
13,Cc1ccc2c(n1)C(=O)C(Cl)=C(Nc1ccc(C(=O)OC(C)(C)C)cc1)C2=O,105% [9.25 µM] (inactive)
14,CCOC(=O)c1c(NC(=O)c2cccc(C(F)(F)F)c2)sc2c1CCC(=O)C2,32.2% (inactive)
15,C/C(=N\NC(=O)/C=C/CC(=O)O)c1nnn(-c2ccc([N+](=O)[O-])cc2)c1C,97.2% (inactive)
16,Cc1[nH]c(C(=O)Nc2ccccc2OCc2cccc(C(=O)NC3CCNC3)c2)c(Cl)c1Cl (stereo not drawn),-1.67% (active)
17,N#Cc1nc(-c2ccccc2)oc1N1CCC(C2(C(F)(F)F)N=N2)CC1,96.2% (inactive)
18,CNC(=O)c1cc(-n2ccc3cc(NC(=O)Nc4ccc(N5CCN(C)CC5)c(C(F)(F)F)c4)ccc32)ccn1,30.5% (inactive)
19,NS(=O)(=O)c1nnc(/N=C/c2c(O)[nH]c3ccccc23)s1,95.4% (inactive)
20,C#C[C@]1(O)CC[C@H]2[C@@H]3CC=C4c5sc(NCc6ccccc6)nc5CC[C@]4(C)[C@H]3CC[C@@]21C,18.9% (inactive)

row,Compound,growth
1,CCOC(=O)c1c(NC(=O)c2ccc(C(F)(F)F)cc2)sc2c(CN3CCN(C)CC3)c(O)ccc12,-21.2% (active)
2,CC(Nc1c(C#N)cnc2ccc(-c3cncc(-c4n[nH]c(=O)o4)c3)cc12)c1ccccc1 (stereo not drawn),17.1% (inactive)
3,Cc1ccc(-c2cc3nc(C(Cl)Cl)nc(-c4ccc(S(=O)(=O)N(C)C)cc4)n3n2)cc1,86.5% (inactive)
4,O=C(N/N=C\c1ccc([N+](=O)[O-])cc1)c1ccc2nc(-c3ccc(Br)cc3)[nH]c2c1,11.7% (inactive)
5,CN(C)S(=O)(=O)c1ccc(-c2nc(C(Cl)Cl)nc3cc(-c4ccccc4)nn23)cc1,74% (inactive)
6,OCC(Nc1ncnc2ccc(-c3cnc4cnccn34)cc12)c1ccccc1 (stereo not drawn),80.9% (inactive)
7,COc1ccc(/C=N/N=C(/c2ccccc2)c2ccc3nc(-c4ccc(Cl)cc4)[nH]c3c2)cc1,75.8% (inactive)
8,CCN(CC)S(=O)(=O)c1ccc(-c2nc(C(Cl)Cl)nc3cc(C)nn23)cc1,8.52% (active)
9,CN(C)CCNc1ccc2ncc(C#Cc3cncc(C(=O)Nc4ccc(CN5CCN(C)CC5)c(C(F)(F)F)c4)c3)n2n1,-8.42% (active)
10,COc1ccc(-c2nc(C#N)c(N3CCC(S(=O)(=O)N4CCOCC4)CC3)o2)cc1,97.1% (inactive)
11,COc1ccc(OC)c(CCn2cncc2-c2c[nH]c3ccc(Cl)cc23)c1,40.6% (inactive)
12,NC(=O)c1c(NC(=O)c2ccc(C(F)(F)F)cc2)sc2c1CCC(=O)C2,3.34% (active)
13,CN1CCN(c2ccc(Nc3nc(NCCNC(=O)c4ccccc4)c4sccc4n3)cc2)CC1,59.6% (inactive)
14,Cc1ccc(S(=O)(=O)NCCCNc2nc(Nc3ccc(N4CCN(C)CC4)cc3)nc3ccsc23)cc1,35.8% (inactive)
15,COc1ccc(/C(=N\N=C(N)N)c2ccc(Cl)cc2)cc1OC,61.5% (inactive)
16,CCOC(=O)c1cccnc1Nc1ccc(NC(=O)Nc2ccc(Cl)c(C(F)(F)F)c2)cc1,17.5% (inactive)
17,O=C1[C@@H]2Cc3c([nH]c4ccccc34)[C@H](c3ccc(Cl)cc3)N2C(=O)CN1C1CCN(Cc2ccccc2)CC1,57.6% (inactive)
18,CC1=Cc2ccccc2OC12C=Cc1ccccc1O2 (stereo not drawn),97.6% (inactive)
19,C#CCOc1cccc(/C(N)=N/C(N)=N/c2nc3ccccc3s2)c1,78.7% (inactive)
20,CC(Nc1ncnc2ccc(-c3cnc(N)nc3)cc12)c1ccccc1 (stereo not drawn),54.7% (inactive)
